The panel holds about 83,000 compounds, 20% with a hit somewhere; the sample as a whole holds those more often.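 In brief: 96-well plates, 48 h treatment, single concentration, percent growth endpoint.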 The source made the active and inactive calls. The calls were made as follows: active = growth percent below 10; inactive = the rest.
What was measured:
Assay in all cases: NCI-60 one-dose screen, 48 h (100 = growth as untreated, 0 = no growth, -100 = all killed)
Conditions in all cases: 10 µM unless noted
RPMI-8226 leukemia = tested on: RPMI-8226 leukemia
OVCAR-8 ovarian = tested on: OVCAR-8 ovarian
OVCAR-5 ovarian = tested on: OVCAR-5 ovarian
OVCAR-4 ovarian = tested on: OVCAR-4 ovarian
SK-OV-3 ovarian = tested on: SK-OV-3 ovarian
IGROV1 ovarian = tested on: IGROV1 ovarian
OVCAR-3 ovarian = tested on: OVCAR-3 ovarian
HS 578T breast = tested on: HS 578T breast
NCI/ADR-RES ovarian = tested on: NCI/ADR-RES ovarian
T-47D breast = tested on: T-47D breast
BT-549 breast = tested on: BT-549 breast
MDA-MB-435 melanoma = tested on: MDA-MB-435 melanoma
SW-620 colon = tested on: SW-620 colon
MCF7 breast = tested on: MCF7 breast
HCT-116 colon = tested on: HCT-116 colon
HCC-2998 colon = tested on: HCC-2998 colon
KM12 colon = tested on: KM12 colon

Measured: growth

CCCCc1nc(Cl)c(C2CC(c3ccc(Cl)cc3)=NN2c2cc(Cl)cc(Cl)c2)[nH]1 (stereo unspecified)
inactive: RPMI-8226 leukemia 90.9% | OVCAR-8 ovarian 68.5% | OVCAR-5 ovarian 94.2% | OVCAR-4 ovarian 63.5% | SK-OV-3 ovarian 92.4% | IGROV1 ovarian 71.1% | OVCAR-3 ovarian 65.9% | HS 578T breast 59.6% | NCI/ADR-RES ovarian 78.8% | T-47D breast 75% | BT-549 breast 72% | MDA-MB-435 melanoma 83.2% | SW-620 colon 16.8% | MCF7 breast 85.1% | HCT-116 colon 63.9% | HCC-2998 colon 102% | KM12 colon 89%

c1ccc(-c2cn3ccnc3c(-c3ccc4c(c3)ncn4C3CCCCC3)n2)cc1
inactive: RPMI-8226 leukemia 81.7% | OVCAR-8 ovarian 101% | OVCAR-5 ovarian 103% | OVCAR-4 ovarian 101% | SK-OV-3 ovarian 104% | IGROV1 ovarian 106% | OVCAR-3 ovarian 101% | HS 578T breast 101% | NCI/ADR-RES ovarian 100% | T-47D breast 74.5% | BT-549 breast 99.6% | MDA-MB-435 melanoma 99.5% | SW-620 colon 110% | MCF7 breast 84.1% | HCT-116 colon 96.2% | HCC-2998 colon 105% | KM12 colon 94.3%

COc1ccc(-c2cs/c(=N\N=C\c3ccc(O)cc3O)n2/N=C/c2ccc(O)cc2O)cc1
inactive: OVCAR-5 ovarian 10.6% | HS 578T breast 24.1%
active: RPMI-8226 leukemia -25.9% | OVCAR-8 ovarian -17.1% | OVCAR-4 ovarian -7.88% | SK-OV-3 ovarian -30.8% | IGROV1 ovarian -17.2% | OVCAR-3 ovarian -63.5% | NCI/ADR-RES ovarian -12.4% | T-47D breast -36.8% | BT-549 breast -10.4% | MDA-MB-435 melanoma -32.8% | SW-620 colon -51.3% | MCF7 breast -11.5% | HCT-116 colon -52.8% | HCC-2998 colon 4.8% | KM12 colon -51%

N#Cc1ccc(C2C3=C(CCCC3=O)OC3=C2C(=O)c2ccccc2C3=O)cc1 (stereo unspecified)
active: OVCAR-8 ovarian 1.88% | OVCAR-4 ovarian -2.83% | OVCAR-3 ovarian -1.75% | NCI/ADR-RES ovarian 6.19% | T-47D breast 3.02% | MDA-MB-435 melanoma -77% | MCF7 breast 0.491% | HCT-116 colon 6.16%
inactive: RPMI-8226 leukemia 54.7% | OVCAR-5 ovarian 126% | SK-OV-3 ovarian 97.7% | IGROV1 ovarian 40% | HS 578T breast 90.8% | BT-549 breast 91.9% | SW-620 colon 49.3% | HCC-2998 colon 104% | KM12 colon 89.8%

CCc1n(Cc2ccc3ccccc3c2)c2ccccc2[n+]1Cc1ccc2ccccc2c1
inactive: RPMI-8226 leukemia 13.5% | OVCAR-8 ovarian 55.1% | OVCAR-5 ovarian 75.7% | OVCAR-4 ovarian 18.3% | SK-OV-3 ovarian 83% | IGROV1 ovarian 45.8% | OVCAR-3 ovarian 34.3% | HS 578T breast 82.7% | NCI/ADR-RES ovarian 105% | T-47D breast 25.4% | BT-549 breast 58.7% | MDA-MB-435 melanoma 46.7% | SW-620 colon 77.1% | MCF7 breast 49.6% | HCT-116 colon 51.5% | HCC-2998 colon 58% | KM12 colon 39.6%

O=C(Nc1cc(=O)[nH]c(=O)[nH]1)C(Cl)Cl
inactive: RPMI-8226 leukemia 101% | OVCAR-8 ovarian 102% | OVCAR-5 ovarian 112% | OVCAR-4 ovarian 112% | SK-OV-3 ovarian 107% | IGROV1 ovarian 108% | OVCAR-3 ovarian 113% | HS 578T breast 95.4% | NCI/ADR-RES ovarian 111% | T-47D breast 91.4% | BT-549 breast 107% | MDA-MB-435 melanoma 110% | SW-620 colon 100% | MCF7 breast 97.1% | HCT-116 colon 107% | HCC-2998 colon 92.4% | KM12 colon 107%

N#Cc1c(-c2ccc(F)cc2)c(C#N)c2c(C#N)c(N)nn2c1N
inactive: RPMI-8226 leukemia 104% | OVCAR-8 ovarian 103% | OVCAR-5 ovarian 96.1% | OVCAR-4 ovarian 100% | SK-OV-3 ovarian 82.2% | IGROV1 ovarian 80.9% | OVCAR-3 ovarian 98.7% | HS 578T breast 98% | NCI/ADR-RES ovarian 99.9% | T-47D breast 66.4% | BT-549 breast 95.9% | MDA-MB-435 melanoma 101% | SW-620 colon 107% | MCF7 breast 96.7% | HCT-116 colon 92.5% | HCC-2998 colon 90.3% | KM12 colon 94.1%

CC(C)NS(=O)(=O)c1cccc(-c2ccc3c(=O)n(CCCN)c4c(c3c2)C(=O)c2ccccc2-4)c1
inactive: RPMI-8226 leukemia 102% | OVCAR-8 ovarian 97.6% | OVCAR-5 ovarian 109% | OVCAR-4 ovarian 85.2% | SK-OV-3 ovarian 107% | IGROV1 ovarian 102% | OVCAR-3 ovarian 99% | HS 578T breast 105% | NCI/ADR-RES ovarian 98.6% | T-47D breast 103% | BT-549 breast 99.8% | MDA-MB-435 melanoma 107% | SW-620 colon 92.4% | MCF7 breast 101% | HCT-116 colon 96.6% | HCC-2998 colon 105% | KM12 colon 98.9%

CCCCN(CCCC)CC(CN(CC)CC)OC(=O)Nc1ccccc1 (stereo unspecified)
inactive: RPMI-8226 leukemia 96.7% | OVCAR-8 ovarian 106% | OVCAR-5 ovarian 76.7% | OVCAR-4 ovarian 77.1% | SK-OV-3 ovarian 87.4% | IGROV1 ovarian 57% | OVCAR-3 ovarian 108% | HS 578T breast 113% | NCI/ADR-RES ovarian 82.4% | T-47D breast 92.2% | BT-549 breast 88.4% | MDA-MB-435 melanoma 102% | SW-620 colon 74.1% | MCF7 breast 79.4% | HCT-116 colon 56.5% | HCC-2998 colon 85.1% | KM12 colon 93.9%

CC(C)(C)c1nc2c(s1)c1nc(N)ncc1c1ccc(NS(=O)(=O)c3c(F)cccc3F)c(F)c12
inactive: RPMI-8226 leukemia 68.9% | OVCAR-8 ovarian 61.1% | OVCAR-5 ovarian 104% | OVCAR-4 ovarian 60.7% | SK-OV-3 ovarian 13.7% | IGROV1 ovarian 38.5% | OVCAR-3 ovarian 80.7% | HS 578T breast 60.4% | NCI/ADR-RES ovarian 80.6% | T-47D breast 42.9% | BT-549 breast 77.4% | MDA-MB-435 melanoma 38.6% | SW-620 colon 110% | MCF7 breast 89.8% | HCT-116 colon 49.3% | HCC-2998 colon 82% | KM12 colon 35.5%

OCCNc1nc(NCCO)nc(Nc2ccc(C3=NN(c4cc(Cl)cc(Cl)c4)C(c4ccc(Cl)cc4)C3)cc2)n1 (stereo unspecified)
inactive: OVCAR-8 ovarian 20.8% | OVCAR-5 ovarian 86% | SK-OV-3 ovarian 83.1% | HS 578T breast 11.6% | NCI/ADR-RES ovarian 20.6% | T-47D breast 87.1% | BT-549 breast 52.1% | SW-620 colon 23.4% | HCC-2998 colon 27.1% | KM12 colon 19.3%
active: RPMI-8226 leukemia -8.1% | OVCAR-4 ovarian -17.6% | IGROV1 ovarian -11.6% | OVCAR-3 ovarian -60.4% | MDA-MB-435 melanoma -15.8% | MCF7 breast 3.94% | HCT-116 colon 4.84%

CCC[S@](=O)c1ccc2nc(NC(=O)OC)[nH]c2c1
inactive: RPMI-8226 leukemia 96.4% | OVCAR-8 ovarian 84.9% | OVCAR-5 ovarian 101% | OVCAR-4 ovarian 104% | SK-OV-3 ovarian 74.5% | IGROV1 ovarian 97.1% | OVCAR-3 ovarian 104% | HS 578T breast 102% | NCI/ADR-RES ovarian 106% | T-47D breast 87.7% | BT-549 breast 97.3% | MDA-MB-435 melanoma 101% | SW-620 colon 93.4% | MCF7 breast 92% | HCT-116 colon 84.4% | HCC-2998 colon 105% | KM12 colon 103%

O=Cc1[nH]c(Sc2ccccc2)c2ccccc12
inactive: OVCAR-8 ovarian 68.6% | OVCAR-5 ovarian 87.4% | OVCAR-4 ovarian 58.3% | SK-OV-3 ovarian 83.5% | IGROV1 ovarian 88.2% | OVCAR-3 ovarian 50.4% | HS 578T breast 64.9% | NCI/ADR-RES ovarian 69.7% | T-47D breast 44.1% | BT-549 breast 53.4% | MDA-MB-435 melanoma 81.7% | SW-620 colon 81.1% | MCF7 breast 72.2% | HCT-116 colon 60.6% | HCC-2998 colon 109% | KM12 colon 81.2%
active: RPMI-8226 leukemia 7.59%

NC(=O)C(O)(c1ccccc1)c1ccccc1
active: OVCAR-3 ovarian -48.6%
inactive: RPMI-8226 leukemia 93.2% | OVCAR-8 ovarian 98.2% | OVCAR-5 ovarian 110% | OVCAR-4 ovarian 101% | SK-OV-3 ovarian 97.2% | IGROV1 ovarian 111% | HS 578T breast 97.1% | NCI/ADR-RES ovarian 102% | T-47D breast 90.1% | BT-549 breast 113% | MDA-MB-435 melanoma 103% | SW-620 colon 96% | MCF7 breast 91.5% | HCT-116 colon 103% | HCC-2998 colon 98.5% | KM12 colon 96.9%

CCOC(=O)/C=C1\SC(=Nc2ccc(C#N)cc2)N(CCN2C(=O)/C(=C/C(=O)OCC)SC2=Nc2ccc(C#N)cc2)C1=O
active: RPMI-8226 leukemia -26.8% | OVCAR-8 ovarian 5.38% | OVCAR-3 ovarian 7.13% | SW-620 colon 9.61% | HCT-116 colon 4.59%
inactive: OVCAR-5 ovarian 84.4% | OVCAR-4 ovarian 50.8% | SK-OV-3 ovarian 85.4% | IGROV1 ovarian 23.7% | HS 578T breast 63.7% | NCI/ADR-RES ovarian 43.7% | T-47D breast 21.1% | BT-549 breast 32.5% | MDA-MB-435 melanoma 72.6% | MCF7 breast 24.4% | HCC-2998 colon 20.6% | KM12 colon 23.2%

COc1ccc(Nc2nc(SCC(C)C)nc(-c3ccc(F)cc3)c2C#N)cc1
active: MDA-MB-435 melanoma 9.54%
inactive: RPMI-8226 leukemia 88% | OVCAR-8 ovarian 89.4% | OVCAR-5 ovarian 94.3% | OVCAR-4 ovarian 80.9% | SK-OV-3 ovarian 73.4% | IGROV1 ovarian 71.4% | OVCAR-3 ovarian 21% | HS 578T breast 79.1% | NCI/ADR-RES ovarian 40.3% | T-47D breast 65% | BT-549 breast 75.5% | SW-620 colon 47.9% | MCF7 breast 29.1% | HCT-116 colon 35.7% | HCC-2998 colon 92.8% | KM12 colon 44.4%

C=C(C)[C@@H]1CC[C@]2(C(=O)OCCCC[P+](c3ccccc3)(c3ccccc3)c3ccccc3)CC[C@]3(C)[C@H](CC[C@@H]4[C@@]5(C)CC[C@H](OC(=O)C(Cl)Cl)C(C)(C)[C@@H]5CC[C@]43C)[C@@H]12
inactive: NCI/ADR-RES ovarian 52.7%
active: RPMI-8226 leukemia -40% | OVCAR-8 ovarian -1.54% | OVCAR-5 ovarian -1.72% | OVCAR-4 ovarian -0.103% | SK-OV-3 ovarian -5.89% | IGROV1 ovarian -23.3% | OVCAR-3 ovarian -42.7% | HS 578T breast -0.621% | T-47D breast -14.3% | BT-549 breast -71.6% | MDA-MB-435 melanoma -62.3% | SW-620 colon 0.909% | MCF7 breast 3.36% | HCT-116 colon -76.3% | HCC-2998 colon -62.8% | KM12 colon -54.8%

O=C1NN(c2ccccc2)C(c2ccc(Cl)cc2)N2CCC[C@H]12 (stereo partly specified)
inactive: RPMI-8226 leukemia 102% | OVCAR-8 ovarian 98.1% | OVCAR-5 ovarian 103% | OVCAR-4 ovarian 95.7% | SK-OV-3 ovarian 107% | IGROV1 ovarian 98.6% | OVCAR-3 ovarian 93.4% | HS 578T breast 91.6% | NCI/ADR-RES ovarian 93.1% | T-47D breast 100% | BT-549 breast 117% | MDA-MB-435 melanoma 99.2% | SW-620 colon 87.3% | MCF7 breast 79.9% | HCT-116 colon 99.7% | HCC-2998 colon 88.1% | KM12 colon 94.9%

Source: PubChem BioAssay (NCI)
